Source: PubChem BioAssay AID540360 (National Center for Advancing Translational Sciences (NCATS), 2011)
Inconclusive results are not listed. Values without a mark were called inactive. Activity calls are given as the source filed them. The call rests on the fitted dose curve; in most records, active means well fitted inhibition curve with a large enough effect; inconclusive means small, poorly fitted or top-dose-only effect; inactive means no such curve, though single readings can be large or run the other way.

What follows are compounds tested on 6-phosphofructokinase (Trypanosoma brucei) (assay: Confirmatory Assay to Find Inhibitors of T. brucei phosphofructokinase: probe SAR). Conditions: recombinant T. brucei PFK, ADP-Glo luminescence; series mostly up to 57.5 µM; activity change, negative = inhibition: at the top concentration.
Excerpt: NIH Molecular Libraries Probe Production Network [MLPCN] NIH Chemical Genomics Center [NCGC] Grant: 1 R03 MH092153-01 PI Name: Malcolm Walkinshaw, University of Edinburgh NCGC Assay Overview: Various species of the protozoan family Trypanosomatidae are responsible for a range of serious human diseases in tropical and subtropical areas of the world. […] Many of the disorders caused by trypanosomatids are fatal if left untreated, but most currently used drugs are inefficient and toxic. […] Oxidative metabolism involving the mitochondrial tricarboxylic acid cycle and oxidative phosphorylation are repressed in these parasites, and recent RNA interference (RNAi) experiments have shown that even partial depletion of certain individual glycolytic enzymes can lead to the death of cultured parasites. One such glycolytic enzyme, phosphofructokinase (PFK), catalyzes the formation of fructose-1,6-bisphosphate (F1,6BP) and ADP from fructose-6-phosphate (F6P) and ATP, and in many metabolic circumstances makes an important contribution to the control of flux through the glycolytic pathway. As a specific glycolytic target, PFK is particularly attractive as it catalyzes the first irreversible step in glycolysis, and structural and kinetic studies have shown very substantial and essential differences from corresponding host enzymes, allowing for the discovery of parasite-selective inhibitors. The goal of this screen is to find small-molecule inhibitors of T. brucei PFK using a biochemical assay that measures PFK activity as a function of ADP production. A luminescence-based assay for T. brucei PFK activity has been developed which uses luciferase to detect production of ADP. Traditional luciferase-based nucleotide detection reagents rely on ATP production as a direct substrate for the luciferase reaction; however, PFK catalyzes the transfer of a phosphate from ATP to F6P, resulting in the net depletion of ATP. To directly measure the ADP product of the PFK reaction, we used the ADP-Glo detection kit (Promega), which utilizes two separate reactions to 1) deplete all remaining uncatalyzed ATP and 2) convert all remaining ADP to ATP, which is then detected through a traditional luciferase-coupled reaction. Compounds were screened as a concentration-titration series that ranged from 57 uM to 0.3 nM.
NCGC Assay Protocol Summary: NCGC Assay Protocol Summary: Substrate buffer was dispensed into white, solid 1536-well plates at 3uL/well in 0.1M triethanolamine (TEA) buffer, pH 8.0, containing final concentrations of 5 mM MgCl2, 0.01% Tween20, 0.5 mM fructose-6-phosphate (F6P) and 0.1mM ATP. Then, 23 nL of compounds or DMSO were delivered to each well using a pin tool. One uL T. brucei PFK (0.1M TEA, 0.01% Tween20, 0.1% bovine serum albumin (BSA) and 1.25nM PFK, final concentrations) was then dispensed, and plates were incubated at room temperature for 45 min. The luminescent detection reagent, ADP-Glo (Promega), was then added in two steps: the first reagent, ADP-Glo (which converts remaining uncatalyzed ATP), was added at 2.5uL/well and incubated for ten minutes at room temperature, and the second component, Kinase Detection reagent (which converts ADP to ATP as a substrate for luciferase-based luminescence), was added immediately after at 5uL/well, followed by one final ten minute room temperature incubation. The plates were measured on a ViewLux plate reader for luminescent signal using a clear filter with a one second exposure. The %Activity was determined from the corrected luminescence values. As no specific T. brucei PFK inhibitors have been identified in the literature, 1x (1.25nM) and 0x PFK enzyme controls (untreated) were included to normalize %Activity of identified inhibitors; 0x enzyme values corresponded to 100%Activity (full inhibition), while 1x PFK enzyme values were used to normalize 0%Activity (no inhibition). Concentration-response curves were fitted to the signals arising from the resulting luminescence. […]

| SMILES | activity change, negative = inhibition [%] | Potency |
| --- | --- | --- |
| COc1ccc(CC(=O)Nc2ccc(S(=O)(=O)Nc3cc(C)on3)cc2)cc1OC | 3.92 | – |
| Cc1cc(NS(=O)(=O)c2ccc(NC(=O)Cc3ccc(Cl)c(Cl)c3)cc2)on1 | – | 206 nM (active) |
| O=C(Cc1ccc(Cl)c(Cl)c1)Nc1ccc(S(=O)(=O)O)cc1 | – | 651 nM (active) |
| O=C(Cc1ccc(Cl)c(Cl)c1)Nc1ccc(S(=O)(=O)Nc2cccc(C(=O)O)c2)cc1 | – | 259 nM (active) |
| Cc1cc(NS(=O)(=O)c2ccc(N(C)C(=O)Cc3ccc(Cl)c(Cl)c3)cc2)no1 | – | 1630 nM (active) |
| O=C(Cc1ccc(Cl)c(Cl)c1)Nc1ccc(S(=O)(=O)Nc2ccn[nH]2)cc1 | – | 517 nM (active) |
| Cc1cc(N[S+](=O)([O-])c2ccc3cc(NC(=O)Cc4ccc(Cl)c(Cl)c4)ccc3c2)no1 | – | 5800 nM (active) |
| Cc1cc(NS(=O)(=O)c2ccc(NCCc3ccc(Cl)c(Cl)c3)cc2)no1 | – | 4610 nM (active) |
| Cc1cc(NS(=O)(=O)c2ccc(C(=O)NCc3ccc(Cl)c(Cl)c3)cc2)no1 | – | 2910 nM (active) |
| O=C(Cc1ccc(Cl)c(Cl)c1)Nc1ccc(S(=O)(=O)Nc2cccc(O)c2)cc1 | – | 1460 nM (active) |
| Cc1cc(NS(=O)(=O)c2ccc(NC(=O)Cc3ccc(Cl)c(F)c3)cc2)no1 | – | 580 nM (active) |
| Cc1cc(NS(=O)(=O)Cc2ccc(NC(=O)Cc3ccc(Cl)c(Cl)c3)cc2)no1 | – | 2590 nM (active) |
| O=C(Cc1ccc(Cl)c(Cl)c1)Nc1ccc(S(=O)(=O)Nc2ccc(C(=O)O)cc2)cc1 | – | 163 nM (active) |
| Cc1cc(NS(=O)(=O)c2ccc(NC(=O)Cc3ccc(Cl)c(Cl)c3)cc2)n(C)n1 | – | 1460 nM (active) |
| O=C(Cc1ccc(Cl)c(Cl)c1)Nc1ccc(S(=O)(=O)Nc2cncnc2)cc1 | – | 819 nM (active) |
| Cc1cc(NS(=O)(=O)c2ccc(NC(=O)Cc3ccc(C)c(C)c3)cc2)no1 | – | 18300 nM (active) |
| Cc1cc(N(C)S(=O)(=O)c2ccc(NC(=O)Cc3ccc(Cl)c(Cl)c3)cc2)no1 | – | 2910 nM (active) |

| SMILES | activity change, negative = inhibition [%] | Potency |
| --- | --- | --- |
| O=C(Cc1ccc(Cl)c(Cl)c1)Nc1ccc(S(=O)(=O)Nc2ccccc2)cc1 | – | 16300 nM (active) |
| COc1ccc(CC(=O)Nc2ccc(S(=O)(=O)Nc3cc(C)on3)cc2)cc1C | -23.2 | – |
| Cc1cc(NS(=O)(=O)c2ccc(NC(=O)Cc3ccc(C)c(F)c3)cc2)no1 | – | 5800 nM (active) |
| Cc1cc(N[S+](=O)([O-])c2ccc(NC(=O)Cc3ccc(Cl)nc3)cc2)no1 | – | 20600 nM (active) |
| CN(C)c1cccc(NS(=O)(=O)c2ccc(NC(=O)Cc3ccc(Cl)c(Cl)c3)cc2)c1 | – | 5800 nM (active) |
| Cc1cc(NS(=O)(=O)c2ccc(NC(=O)Cc3cccc(Cl)c3)cc2)no1 | – | 7300 nM (active) |
| Cc1cc(NS(=O)(=O)c2ccc(NC(=O)Cc3ccc(Cl)c(Cl)c3)cc2)no1 | – | 410 nM (active) |
| CCOC(=O)c1cccc(NS(=O)(=O)c2ccc(NC(=O)Cc3ccc(Cl)c(Cl)c3)cc2)c1 | -12.9 | – |
| Cc1cc(NS(=O)(=O)c2ccc(NC(=O)Cc3ccc(Cl)cc3)cc2)no1 | – | 1830 nM (active) |
| Cc1cc(NS(=O)(=O)c2ccc(NC(=O)CCc3ccc(Cl)c(Cl)c3)cc2)no1 | – | 5170 nM (active) |
| Cc1cc(NS(=O)(=O)c2ccc(NC(=O)Cc3ccc(Cl)c(C(F)(F)F)c3)cc2)no1 | – | 461 nM (active) |
| Cc1cc(NS(=O)(=O)c2ccc(NC(=O)Cc3ccc4ccccc4c3)cc2)no1 | – | 6510 nM (active) |
| Cc1cc(NS(=O)(=O)c2ccc(NC(=O)Cc3ccc(Cl)cc3Cl)cc2)no1 | – | 4610 nM (active) |
| Cc1cc(NC(=O)c2ccc(NC(=O)Cc3ccc(Cl)c(Cl)c3)cc2)no1 | -9.38 | – |
| Cc1cc(NS(=O)(=O)c2cccc(NC(=O)Cc3ccc(Cl)c(Cl)c3)c2)no1 | – | 16300 nM (active) |
| O=C(Cc1ccc(Cl)c(Cl)c1)Nc1ccc(S(=O)(=O)Nc2ccon2)cc1 | – | 366 nM (active) |
| Cc1cc(NC(=O)c2csc(NC(=O)Cc3ccc(Cl)c(Cl)c3)n2)no1 | -33.7 | – |
